From PubChem BioAssay
Only some compounds are listed: those with a hit (about 11% of all), similar ones and a draw of the others.
AMA1-RON2 inh = inhibitors of Plasmodium falciparum AMA1-RON2 interaction; AlphaScreen AMA1-biotinylated RON2 peptide binding; Potency, µM (series often up to 58.2 µM), without a hit: top-dose activity change, negative = inhibition, actives largely listed as inhibitors; actives 0.2% (n = 360,000); AID 720542;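 further: 0% = vehicle wells and -100% = peptide control; nearly all actives have a fitted effect of over 45% in size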
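AMA1 (3D7) with his tag at 25 nM final met compounds first, then biotinylated RON2 peptide at 25 nM; detection used donor plus acceptor beads, 10 µg/mL apiece, read by AlphaScreen after 30 min at room temperature.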
Pf growth 48h = inhibits P. falciparum growth in the first generation, 48 h; actives 5.9% (n = 310,000); P. falciparum luciferase growth in erythrocytes, 48 h; Potency, µM (doses to about 28.7 µM), for inactives: at the highest dose activity change, negative = inhibition, hits mostly inhibitors; further: on the % scale 0 is the no-effect control and ±100 the full control effect
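Growth was read as firefly luciferase luminescence after a 48 h, 37 C, 5% CO2 exposure of compounds to reporter-bearing P. falciparum cultures (0.1% parasitemia, 2% hematocrit final) in Albumax-supplemented RPMI 1640.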
NS1 function inh = inhibitors of influenza NS1 protein function. actives 0.4% (n = 270,000). AID 2326. Potency, µM (top dose mostly 46.1 µM), without a hit: at the highest dose activity, positive = more growth; calls by dose curve; further: actives are rising curves; nearly all actives have a fitted effect of over 50% in size
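Growth recovery, yeast-based: influenza A NS1 expressed in S. cerevisiae causes slow growth, and suppressors are detected by OD600. The parent strain without NS1 is used as positive control.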
Sm TGR inh = S. mansoni TGR enzyme inhibition. Potency, µM (series often up to 114 µM), inactives show at the highest dose activity change, negative = inhibition, hits mostly inhibitors. purified TGR, DTNB reduction, TNB absorbance 405 nm. actives 3% (n = 360,000); further: on the % scale 0 is the no-effect control and ±100 the full control effect; nearly all actives have a fitted effect of over 60% in size
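First, TGR (20 nM dispensed) and NADPH were mixed with compound. Second, a 15 min room-temperature incubation followed. Third, further NADPH and then DTNB were added to start the reaction. Finally, TNB absorbance was monitored kinetically.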
Pf growth 96h = inhibits malaria parasite growth, 96 h; P. falciparum luciferase reporter growth, 96 h; Potency, µM (highest dose often 28.7 µM), for the others: at the highest dose activity change, negative = inhibition, hits mostly inhibitors; actives 6.9% (n = 320,000); further: on the % scale 0 is the no-effect control and ±100 the full control effect
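Luminescence readout: decreased luciferase signal marks inhibited growth of reporter-expressing P. falciparum in infected red cells (2% hematocrit, 0.05% parasitemia final), exposed to compound two generations (96 h, 37 C, 5% CO2).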
Starred values were filed as active, the others as inactive; i = inactive; ? = inconclusive; / = no result shown; [ ] = dose if it differs, or a comment. Unless noted, the call rests on the fitted dose curve; in most records, active means well fitted curve in the direction sought with a large enough effect; inconclusive means small, poorly fitted or top-dose-only effect, or another doubt; inactive means no such curve, though single readings can be large; an effect the other way counts as inactive or inconclusive. Potency means the concentration at half of the fitted maximal effect.

SMILES	AMA1-RON2 inh	Pf growth 48h	NS1 function inh	Sm TGR inh	Pf growth 96h
CC1CN(C(=O)CS(=O)(=O)Cc2ccc(Cl)cc2)CC(C)O1 (stereo not given)	-6.5%	-0.6%	4.8%	-3.0%	27.3%
O=C(Cn1nc(C(F)(F)F)c2c1CCCC2)NCCN1CCOCC1	16.8%	11.7µM*	-4.2%	-16.3%	14.7µM*
CCn1c(SCC(=O)N2CCC(C)CC2)nc2c1c(=O)n(C)c(=O)n2C	-6.2%	24.5%	-5.2%	-9.9%	24.1%
NS(=O)(=O)c1ccc(NC(=O)/C=C/c2ccco2)cc1	-1.5%	11.3%	/	6.31µM*	33.3%
CC(Nc1nc(N2CCNCC2)nc2ccccc12)c1ccccc1 (stereo not given)	-9.5%	2.94µM*	/	-24.2%	0.0%
CCc1ccc(C(=O)/C=C/c2ccc([N+](=O)[O-])o2)cc1	8.7%	/	-219.0%	3.16µM*	20.4%
COc1nn(-c2ccccc2)c(=O)c(Cl)c1Cl	-19.0%	-34.7%	-29.1%	22.4µM*	?
CCN1CCN(C(c2cc3cc4c(cc3[nH]c2=O)OCO4)c2nnnn2C(C)(C)CC)CC1 (stereo not given)	8.1%	?	1.5%	-0.8%	/
CCOc1ccc(S(=O)(=O)N(CC(=O)Nc2ccc3c(c2)OCO3)c2ccccc2)cc1	/	/	/	0.6%	/
CCCCn1c(N)c(N(CCOC)C(=O)CSCc2ccc(C)cc2)c(=O)[nH]c1=O	-8.1%	0.5%	/	5.7%	15.2%
C[C@@H]1CN=C2N(CCNC(=O)CCC3CCCCC3)[C@H](Cc3ccc(O)cc3)CN21	-2.2%	5.1%	-3.7%	5.01µM*	13.1µM*
Cc1ccc(C2C=NN(c3ccccc3)C2=O)cc1 (stereo not given)	4.8%	6.57µM*	4.8%	-0.5%	?
Cc1ccc(S(=O)(=O)N2CCOCC2)cc1NC(=O)CN1CCC(Cc2ccccc2)CC1	?	13.1µM*	-8.3%	/	3.7µM*
C=CCc1ccccc1OCC(O)Cn1ccnc1C (stereo not given)	15.0%	-6.2%	1.0%	-19.4%	1.47µM*
C=CCn1cnc2c(c1=O)c1nc3ccccc3nc1n2-c1ccccc1	/	/	1.1%	1.0%[11.4 µM]	5.86µM*
COC(=O)c1ccc(N2CCN(C(C)=O)CC2)c(NC(=O)c2cccnc2)c1	2.0%	14.6%	-6.2%	0.7%	16.5%
COC(=O)c1cc2ccccn2c2c(C(=O)OC)c(C(=O)OC)cc1-2	-6.2%	/	-1.3%	3.3%	-9.5%
Cc1cccc(N2CCN(S(=O)(=O)c3c(C(=O)N4CCC(C)CC4)c(C)n(C)c3C)CC2)c1C	/	/	/	1.7%	/
CCN(CC)S(=O)(=O)c1ccc2nc(CCl)[nH]c2c1	38.4%	-1.1%	/	39.8µM*	15.8%
COc1ccc(-c2cc(C(=O)N3CCOCC3)no2)cc1OC	?	87.8%	0.9%	-32.0%	1.31µM*
Cc1ccc([N+](=O)[O-])c2c1C(N1CCCC1)C(C)(C)O2 (stereo not given)	-5.1%	?	/	56.2µM*	?
CCCS(=O)(=O)N1CC(=O)N(c2ccc(C)c(Cl)c2)C(C)(C(=O)NC2CCCCCC2)C1 (stereo not given)	/	/	/	2.8%	/
COc1cccc(CNc2ncnc3onc(C)c23)c1	/	/	/	-2.0%	/
N#CC1C(=O)c2ccccc2C1c1ccccc1 (stereo not given)	-26.7%	/	/	/	/
Cc1sc2ncnc(N3CCC(C(=O)N(CC(C)C)c4nc5ccccc5s4)CC3)c2c1C	-5.0%	?	/	7.4%	3.7µM*
SMILES	AMA1-RON2 inh	Pf growth 48h	NS1 function inh	Sm TGR inh	Pf growth 96h
COc1cccc(-c2ncc3ccccc3c2COC(=O)c2ccc(Br)cc2)c1	-1.8%	?	/	-17.9%	?
S=C(NCCNC(=S)Nc1ccccc1Cl)Nc1ccccc1Cl	36.7%	9.28µM*	2.8%	0.0%	9.28µM*
Cc1cc(NCCC(C)C)n2nc(C)c(-c3ccccc3)c2n1	41.7%	9.28µM*	-17.3%	-1.5%	/
COc1ccc(S(=O)(=O)N2CCC(C(=O)N3CCN(c4ccccc4OC)CC3)CC2)cc1	0.1%	13.1µM*	-10.9%	-1.9%	-5.1%
COc1cc(OC)cc(C(=O)NC(=S)Nc2ccc(N3CCCC3)cc2)c1	-17.3%	?	13.3%	89.1µM*	5.7%
COc1ccc(-c2c(-c3ccccc3OC)sc3ccccc23)cc1C=O	-0.6%	?	/	?	?
CN1CCN(C(=O)C2=C[C@H](c3csc4ccccc34)C[C@H](OCc3ccc(CO)cc3)O2)CC1	-5.5%	?	-2.5%	-27.2%	-10.7%
Cc1cc(C)n(-c2ccc(NN=C(C#N)C#N)cc2)n1	-2.2%	?	-72.3%	31.6µM*	?
Cc1ccc(-c2noc(CSc3nnc(Cc4ccccc4)n3-c3ccc(Cl)cc3)n2)cc1	-11.8%	/	21.6%	4.1%	9.28µM*
Cc1ccccc1-c1oc(C)c(C)[n+]1[O-]	-12.3%	16.1%	/	25.1µM*	11.6%
CC(NC(=O)c1ccc(Cl)cc1)c1nnc(SCC(=O)NC2=NCCS2)n1C (stereo not given)	11.2%	3.6%	-0.1%	5.5%	?
CC(=O)OCC(=O)Nc1cc(S(=O)(=O)N2CCCCCC2)ccc1Cl	6.8%	6.7%	/	21.5%	-5.9%
COc1ccccc1-n1c(COc2ccccc2-c2ccccc2)nnc1SCC(=O)c1c(N)n(C)c(=O)n(C)c1=O	-2.9%	16.6%	3.55µM*	2.9%	?
Cc1nc(C(N)=O)c(N)n1CCc1ccccc1	12.9%	5.4%	0.8%	?	26.5%
O=C(O)CN(c1ccc(F)cc1)S(=O)(=O)c1ccc2c(c1)OCCO2	-5.6%	44.6%	-5.8%	3.8%	-5.4%
COc1ccc(OC)c(C2CC(=O)N3CN(c4ccccc4F)CSC3=C2C#N)c1 (stereo not given)	0.0%	/	-28.6%	15.8µM*	?
COc1ccc(OC)c(-n2nnnc2SCC(=O)Nc2ccc(C(=O)N3CCCCC3)cc2)c1	6.0%	?	1.3%	2.3%	11.7µM*
Cc1ccc(NC(=O)COC(=O)Cc2c[nH]c3ccccc23)cc1F	-20.2%	-3.1%	/	50.1µM*	15.3%
C#CCOCCOCCOCCNc1nc(N2CCN(C(=O)C([C@@H](C)CC)n3cc(C(N)Cc4ccc(O)cc4)nn3)CC2)nc(N2CCN(C(=O)[C@H](CCC(=O)O)n3cc(C(N)[C@H](C)CC)nn3)CC2)n1 (stereo not given in full)	17.9%	12.9%	12.7%	-28.5%	?
CCc1ccccc1NC(=O)N(C)CCc1c(C)nn(C)c1C	/	/	/	3.5%	/
Cc1ccc(C)c2[nH]c(=O)c(CCNC(=O)c3ccco3)cc12	0.9%	4.0%	/	?	-0.5%
CN(C)S(=O)(=O)c1ccc(N2CCCC2)c(C(=O)NC(c2ccccc2)c2ccccc2)c1	16.1%	0.828µM*	8.2%	-10.4%	/
O=C(c1ccc(Cl)c([N+](=O)[O-])c1)N1CCCc2ccccc21	-2.2%	18.9%	-1.5%	-8.8%	?
